Measured values: PubChem BioAssay AID602449 (Sanford-Burnham Center for Chemical Genomics, 2012)
Several values for one entry are separate records, joined by “and”; a condition that tells them apart may be missing. Identical values can stand only once. Among all 360,000 compounds or so, about 5,000 (1.4%) were called active.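 How the source made its calls: active means inhibition of 50% or more, scaled per plate between neutral and stimulator controls; inactive means the rest.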 This excerpt belongs to a sample that is enriched for actives. Some structures have more than one record in an assay (separate samples or runs), and their calls can disagree.

Test: blockers of Ca2+-induced mitochondrial swelling – biochemical, isolated mouse mitochondria, absorbance, primary screen (AID 602449);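 further: 0% = DMSO wells given calcium and 100% = 1 mM EGTA wells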
Conditions: 30 min, at 10 µM, stronger effect = higher value

SMILES	inhibition
CCCCc1nc(NCCN)c(C#N)c2c1CSC(C)(C)C2	108% (active)
COc1ccc(Sc2ccc(NC(=O)c3cccc(Cl)c3)cc2C#N)cc1	80.5% (active)
COc1cccc(C(NC(C)=O)c2nc(-c3cnc4ccccc4c3)cs2)c1 (stereo not given)	0.4% (inactive)
NC(N)=N/N=C/c1ccc(OCc2ccc(Cl)cc2Cl)cc1	6% (inactive)
CCCCCCc1cc2cc(-c3nnc(-c4ccccc4)o3)c(=O)oc2cc1O	96.2% (active)
CCOC(=O)N1CCN(C(=O)c2ccc(CN(c3ccc(C)c(C)c3)S(C)(=O)=O)cc2)CC1	5.2% (inactive)
Cc1nc(Nc2ccccc2C)c2cnn(C)c2n1	-0.2% (inactive)
CCOC(=O)c1nnn2c3ccccc3c(=O)n(C)c12	1.2% (inactive)
COC(=O)[C@@]12C[C@@H](CC(=O)NCCCCc3ccccc3)C(=O)N(CCc3ccc(OC)c(OC)c3)C1=CCC(C)(C)C2	-2.6% (inactive)
Cc1cc(C=O)c(C)n1-c1ccc(NC2CCCCC2)c([N+](=O)[O-])c1	80.6% (active)
COc1ccc(CCN=C2SCC(=O)N2C)cc1OC	-1.1% (inactive)
CN/C(=C\[N+](=O)[O-])NCCSCc1csc(CN(C)C)n1	-1.8% (inactive)
O=C(Nc1ccc2cn[nH]c2c1)c1ccc(S(=O)(=O)N2CCOCC2)cc1	-4.1% (inactive)
C=CCNC(=O)CCCOc1cccc(C)c1	1.5% (inactive)
CN(C)CCNC(=O)c1ccc(-c2cn3c(-c4ccc(Oc5ccccc5)cc4)cnc3cn2)cc1	-1.4% (inactive)
O=C(CN1CCCCCC1)Nc1ccc(S(=O)(=O)N2CCCCC2)cc1	0.7% (inactive)
CC1CCC(N2CC(=O)N(Cc3ccc4c(c3)OCO4)C(c3ccc(F)cc3)C2=O)CC1 (stereo not given)	-0.9% (inactive)
CC(C)c1ccc(NC(=O)NC2CCCCC2)cc1	0.2% (inactive)
CC[C@@H](C)[C@@H](C(=O)N1CCN(C(=O)OC(C)(C)C)CC1)n1cc(CCC(=O)O)nn1	-0.6% (inactive)
Cn1c(=O)c(C(=O)Nc2ncccn2)c(O)c2ccccc21	-1.3% (inactive)
CCCCN(C)C(=O)C1CCN(Cc2ccccn2)CC1	-1% (inactive)
Cc1ccc2nnn(Cc3cccc(C(C)(C)C)c3O)c2c1	93.7% (active)
Cc1nnc(NC(=O)Cn2c(=O)sc3ccccc32)s1	-2.7% (inactive)
CN(C)Cc1c(C#N)c2ccccc2n1C	-1.4% (inactive)

SMILES	inhibition
Fc1ccc(COc2cccc(-c3n[nH]c(=S)o3)c2)cc1	8.5% (inactive)
Cc1ccc(N(Cc2ccccc2O)C(=O)c2ccccc2F)cc1	0.4% (inactive)
Cc1nc2c(OCc3cccc(Cl)c3)cccn2c1N(C)CC1CC1	88.2% (active)
CCOC(=O)c1ccc(N/C(=N/S(=O)(=O)c2ccccc2)c2ccccc2)cc1	1.7% (inactive)
Cc1cc([N+](=O)[O-])ccc1NCc1cccc([N+](=O)[O-])c1	6.8% (inactive)
CCC(C)NC(=O)N[C@@H](CCSC)C(=O)O (stereo not given in full)	-0.7% (inactive)
O=C(CN1CCN(c2ccccc2O)CC1)NC(=O)NCc1ccccc1	1.2% (inactive)
N#CCCN(C(=O)Nc1ccc(Cl)c(Cl)c1)C1CCCCC1	20.5% (inactive)
S=C(NCc1ccc(Cl)cc1)NC1CCCCC1	67.6% (active)
Cc1ccc(NC(=O)c2ccc(Oc3ncccn3)cc2)cc1	0.4% (inactive)
CC1CCC(NC(=O)CN(C)S(=O)(=O)c2ccc3c(c2)c(=O)n(C)c(=O)n3C)CC1 (stereo not given)	-2.1% (inactive)
O=C(Nc1nnc(COc2ccccc2)s1)Nc1ccccc1F	6.4% (inactive)
O=C(Nc1cccc(Cl)c1)c1cncn1-c1ccc(F)cc1	-1.7% (inactive)
CN(c1cccc(NC(=O)c2ccc(CN3CCc4ccccc4C3)cc2)c1)S(C)(=O)=O	0% (inactive)
O=C(Cc1ccc(Cl)c(Cl)c1)Nc1ccc(SC(F)F)cc1	82% (active)
COc1ccc(NC(=O)C(c2ccncc2)n2c(=O)c(-c3cc4ccccc4[nH]3)nc3ccccc32)cc1 (stereo not given)	4.2% (inactive)
CCCCn1c(N)c(N(CC(C)C)C(=O)c2cccc(S(=O)(=O)N3CC(C)OC(C)C3)c2)c(=O)[nH]c1=O (stereo not given)	6.1% (inactive)
Brc1ccc(CSc2ccc(-c3ccco3)nn2)cc1	57.6% (active)
COc1ccc([N+](=O)[O-])cc1NCC(=O)c1ccc(C)cc1	0.6% (inactive)
O=S(=O)([N-]c1nc2ccccc2nc1-[n+]1ccc(Cc2ccccc2)cc1)c1ccc(Br)s1	5% (inactive)
COc1cccc(CNc2nc3cc(-c4csc5ccccc45)sc3c(=O)n2C)c1	2.5% (inactive)
Cn1c(=O)c2cc(NC(=O)NCCc3cccs3)ccc2n1Cc1cccc(C(F)(F)F)c1	3.3% (inactive)
CC(=O)Nc1nc2c(s1)C(=O)NCC(C)(C)C2	0% (inactive)
CC(=O)c1c(C)[nH]c(C(=O)COC(=O)c2cccc(S(=O)(=O)N(C)c3ccccc3)c2)c1C	99.3% (active)

SMILES	inhibition
O=C1c2ccccc2[C@@H]2C[C@@H](O)[C@H](Nc3ccccc3Cl)CCN12	-0.5% (inactive)
COc1ccc(C(=O)c2c(C)oc3cc([N+](=O)[O-])c(O)c([N+](=O)[O-])c23)cc1	3.3% (inactive)
COc1cc(NC(=O)c2cncc(-c3ccc(C#N)cc3)c2)cc(C(=O)Nc2cccc(C(F)(F)F)c2)c1	93.8% (active) and 48.4% (inactive)
COc1ccc(S(=O)(=O)N2CCOCC2)cc1NC(=O)CSc1cc(C)ccc1C	-0.5% (inactive)
Cc1ccc(C)c(NC(=S)NNC(=S)Nc2ccc(C(C)C)cc2)c1	93.7% (active)
CCCNC(=O)C1(C)CCN1C(=O)C1(c2ccccc2)CC1 (stereo not given)	-0.6% (inactive)
CC(NC(=O)CN1CCN(Cc2ccc(Cl)cc2)C1=O)c1ccc2c(c1)OCCO2 (stereo not given)	-2.1% (inactive)
COCCNC(=O)CSc1nc2sccc2c(=O)n1-c1ccccc1	0% (inactive)
COc1ccc(OCCCC(=O)OC(C)C(=O)Nc2ccccc2[N+](=O)[O-])cc1 (stereo not given)	0.5% (inactive)
CC1(C)C2CCC1(CS(=O)(=O)NCCc1c[nH]c3ccccc13)C(=O)C2 (stereo not given)	0.4% (inactive)
CCN(CC(=O)Nc1ccccc1OC)C(=O)CC1CC2CCC1C2 (stereo not given)	0.6% (inactive)
COC(=O)CNC(c1ccccc1Cl)c1cc(Br)ccc1NC(=O)CCN1CCOCC1 (stereo not given)	-1% (inactive)
O=C(O)c1ccc([N+](=O)[O-])cc1Sc1ccsc1	0.7% (inactive)
O=C(CSc1ccc(C(F)(F)F)cc1[N+](=O)[O-])NCCOc1ccccc1	18% (inactive)
CN(C)Cc1ccc(F)cc1Sc1cc(Cl)ccc1Cl	59% (active)
Cc1oc2c(F)c(F)c(F)c(F)c2c1S(=O)(=O)Nc1cccc(C(F)(F)F)c1	83.3% (active)
Cc1cc2cc3n(c2nn1)N=C(Cl)CC3	0.9% (inactive)
Cc1ccc(C)c(N2CCN(C(=O)Cn3ncn4cccc4c3=O)CC2)c1	0.1% (inactive)
CC(C)N(Cc1ccccc1)C(=S)Nc1ccc(OC(F)F)cc1	5.8% (inactive)
COC(=O)[C@@H](Cc1ccccc1)NC(=O)NCCc1ccccc1	0.6% (inactive)
COc1cc(Cl)c(C)cc1NC(=O)CSc1nnc(CN2CCCC2)o1	-2% (inactive)
COC(=O)Nc1ncc(CN2C(=O)c3ccccc3C2=O)s1	-1.2% (inactive)
COc1ccc(NC(=O)COC(=O)C2COc3ccccc3O2)cc1 (stereo not given)	-0.6% (inactive)
CCOc1cc(CNn2c(C)nnc2SCC(=O)NC(C)(C)C)ccc1OCC(=O)NC(C)(C)C	-1.3% (inactive)

SMILES	inhibition
O=c1c(-c2ccc3c(c2)OCCO3)c(C(F)(F)F)oc2cc(O)cc(O)c12	89.4% (active)
Cc1nn(-c2ccccc2)c(CC(C)(C)C(=O)O)c1C(=O)O	-5.4% (inactive)
O=C(c1ccc(-c2ccccc2)cc1)C1CCCN(C(=O)c2cncs2)C1 (stereo not given)	-1.8% (inactive)
C/C(=N\N=C(N)N)c1ccc(Cl)cc1	2% (inactive)
Cc1ccc(-n2ncc3c(Nc4cccc(C(=O)O)c4)ncnc32)cc1	3.4% (inactive)
OC(c1ccccc1)c1nccn1Cc1ccccc1 (stereo not given)	-1.7% (inactive)
CCCCn1c(N)c(N(CCC(C)C)C(=O)COC(=O)c2cccnc2OCC)c(=O)[nH]c1=O	0.7% (inactive)
Cc1nnc(SCC(=O)N2CCOCC2)[nH]c1=O	26.4% (inactive)
COc1cc2c3c(c1)/C(=C1/SC(=S)NC1=O)C(=O)N3C(C)(C)C=C2C	91.4% (active)
COc1ccc(N2CCN(CCCNC(=O)C3CCN(S(=O)(=O)N4CCOCC4)CC3)CC2)cc1	-2.8% (inactive)
Nn1cnnc1N/N=C/c1cc([N+](=O)[O-])c(Cl)cc1Cl	0.6% (inactive)
NC(N)=N/N=C/c1ccc(Cl)c([N+](=O)[O-])c1	90.5% (active)
CSCCC1NC(=O)N(CC(=O)Nc2cccc(S(=O)(=O)N3CCCCCC3)c2)C1=O (stereo not given)	1.2% (inactive)
O=C(COc1ccc(F)cc1Br)NCC1COc2ccccc2O1 (stereo not given)	1.6% (inactive)
COc1ccc(CNS(=O)(=O)c2cc(-c3cc(C)no3)ccc2C(C)C)cc1	-0.4% (inactive)
COc1ccc(C(=O)NC2CCCc3c2cnn3-c2cccc(C)c2C)c(OC)n1 (stereo not given)	71% (active)
Cc1ccc(S(=O)(=O)N2CCOCC2)cc1NC(=O)COC(=O)c1cnccn1	-1% (inactive)
COc1cccc(CNc2nc(NCc3ccccc3OC)nc3ccsc23)c1	94.6% (active)
O=C(CN1CCOCC1)N1CCCc2c1c(=O)oc1ccc(OCc3ccccc3)cc21	5.1% (inactive)
COc1cc(C)ccc1OCC(=O)OCC(=O)c1ccc[nH]1	0.5% (inactive)
Cc1ccc(N(CCC(=O)O)S(=O)(=O)c2cccc(C(F)(F)F)c2)cc1	1.1% (inactive)
Cc1nccn1CCC1CCCCN1C(=O)CCc1nnc(-c2ccsc2)o1 (stereo not given)	-1.2% (inactive)
CC(C)NS(=O)(=O)c1ccc(NC(=O)C2CCCCC2)cc1	-1.2% (inactive)
